# Source: PubChem (National Center for Advancing Translational Sciences (NCATS))
# p53ts 39C kill: kills p53ts cells at the nonpermissive temperature; actives 1.5% (n = 130,000); H1299-p53A138V viability at 39C, ATP luminescence, 24 h; Potency, µM (top dose mostly 46.1 µM), for the others: at the top dose activity change, negative = cell killing, most hits filed as cytotoxic; AID 902; further: potency means the concentration at half of the fitted maximal effect; on the % scale 0 is the no-effect control and ±100 the full control effect; nearly all actives have a fitted effect of over 55% in size
# Tau filament bind: binds recombinant human tau filaments. recombinant tau filaments, thioflavin S fluorescence, 15 h; filaments grown with octadecylsulfate alongside compound. Potency, µM (series often up to 57.1 µM), for the others: at the highest dose activity change, negative = inhibition. actives 2% (n = 71,000);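 further: potency means the concentration at half of the fitted maximal effect; on the % scale 0 is the no-effect control and ±100 the full control effect; actives lower thioflavin S fluorescence by blocking filaments or displacing dye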
# Target sequence (P10636 whole entry, looked up): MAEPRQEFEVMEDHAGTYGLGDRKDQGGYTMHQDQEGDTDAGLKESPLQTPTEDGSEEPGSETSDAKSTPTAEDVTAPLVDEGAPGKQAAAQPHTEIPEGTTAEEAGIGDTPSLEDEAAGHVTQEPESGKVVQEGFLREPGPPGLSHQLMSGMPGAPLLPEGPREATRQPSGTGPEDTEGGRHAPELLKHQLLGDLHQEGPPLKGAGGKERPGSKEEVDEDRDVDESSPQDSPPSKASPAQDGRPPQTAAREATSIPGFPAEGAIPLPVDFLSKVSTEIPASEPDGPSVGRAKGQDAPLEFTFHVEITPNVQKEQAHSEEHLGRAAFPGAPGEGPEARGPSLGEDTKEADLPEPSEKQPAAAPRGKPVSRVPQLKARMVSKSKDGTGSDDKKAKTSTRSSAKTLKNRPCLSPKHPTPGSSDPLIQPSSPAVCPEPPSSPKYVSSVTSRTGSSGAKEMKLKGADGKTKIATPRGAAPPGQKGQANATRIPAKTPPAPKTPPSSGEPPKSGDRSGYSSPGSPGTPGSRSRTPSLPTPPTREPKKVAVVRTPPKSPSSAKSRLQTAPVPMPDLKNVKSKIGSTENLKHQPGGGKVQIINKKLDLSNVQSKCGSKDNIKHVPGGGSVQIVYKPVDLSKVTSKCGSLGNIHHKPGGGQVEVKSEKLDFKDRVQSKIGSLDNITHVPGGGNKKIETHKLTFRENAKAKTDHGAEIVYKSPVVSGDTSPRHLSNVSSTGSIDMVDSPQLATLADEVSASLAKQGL
#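 His-tagged recombinant human tau (exons 2, 3, 10; 1 uM final) fibrillized with 30 uM sodium octadecylsulfate, 15 h at 37 C, in pH 7.4 HEPES buffer with 10 uM thioflavine S and 5 mM DTT. Reduced ThS fluorescence (450/510 nm) marks activity.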
# TsaE inh: inhibitors of E. coli YjeE (TsaE) | purified YjeE enzyme, qHTS inhibition assay | P0AF67 | actives 0.05% (n = 71,000) | Potency, µM
#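 Purified YjeE (10 uM) with BODIPY Texas Red-labeled ADP probe (2 uM); compounds pin-transferred, 15 min at room temperature. Binding inhibition read as decreased fluorescence polarization; ADP titration as control.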
# p53ts 32C kill: kills p53ts cells at the permissive temperature; Potency, µM (series often up to 46.1 µM), without a hit: at the top dose activity change, negative = cytotoxicity, hits mostly cytotoxic; H1299-p53A138V at 32C, ATP luminescence viability, 24 h; actives 0.93% (n = 130,000);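 further: potency means the concentration at half of the fitted maximal effect; 0% = DMSO and -100% = full killing by reference compound; nearly all actives have a fitted effect of over 55% in size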
#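 Cells: H1299 p53ts (A138V), 600/well, pre-incubated 16–30 h at 37C. Cpd up to 46 uM, 24 h, 32C. Readout: ATPlite luminescence, 20 min RT. Normalization: DMSO vs tamoxifen 100 uM. AC50 by Hill equation.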
# Pol III holo inh: DNA polymerase III holoenzyme inhibition; actives 0.25% (n = 71,000); Potency, µM (titrated, usually from 57.1 µM), without a hit: top-dose activity change, negative = inhibition; reconstituted DNA polymerase III holoenzyme replication, biochemical; further: potency means the concentration at half of the fitted maximal effect; on the % scale 0 is the no-effect control and ±100 the full control effect
#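 Reconstituted *E. coli* holoenzyme (0.35 nM Pol III, 1 nM beta, 154 nM SSB, 2 nM primase) was preincubated with compound for 15 min at RT. Synthesis on 1.4 nM ssM13Gori ran 35 min, then was stopped with PicoGreen/EDTA and read as dsDNA fluorescence.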
# ERK AVP block: blocks ERK signaling stimulated by vasopressin; Potency, µM (titrated, usually from 57.5 µM), inactives show at the top dose activity, negative = inhibition, most hits filed as inhibitors; HEK293-V1b, vasopressin-stimulated pERK AlphaScreen; actives 0.99% (n = 72,000); AID 995; further: potency means the concentration at half of the fitted maximal effect; on the % scale 0 is the no-effect control and ±100 the full control effect; nearly all actives have a fitted effect of over 55% in size
#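 V1b-HEK293 cells; cpd 30 min 37C; 25 nM vasopressin 5 min; lyse 10 min; AlphaScreen beads 5 hr RT. Normalized to DMSO basal and 25 nM vasopressin; AC50 by Hill fit.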
# Active calls of the source: *; i = inactive; ? = inconclusive; . = not tested or not shown; [ ] = remark or other dose. Most compounds without a hit are left out; they make up all but 3.2% or so of the library. The call rests on the fitted dose curve; in most records, active means well fitted curve in the direction sought with a large enough effect; inconclusive means small, poorly fitted or top-dose-only effect, or another doubt; inactive means no such curve, though single readings can be large; an effect the other way counts as inactive or inconclusive.
SMILES,p53ts 39C kill,Tau filament bind,TsaE inh,p53ts 32C kill,Pol III holo inh,ERK AVP block
COC(=O)C1=C(C)NC(C)=C([N+](=O)[O-])[C@@H]1c1ccccc1C(F)(F)F,-6%,32µM*,i,12%,2%,18%
COc1ccccc1OC[C@H](O)COC(N)=O,-9%[20.6 µM],9%[25.6 µM],i,-1%[20.6 µM],-4%[25.6 µM],14%[25.7 µM]
O=C1c2ccccc2-c2cc([N+](=O)[O-])c([N+](=O)[O-])cc21,36%[9.22 µM],4µM*,i,-21%[9.22 µM],-1%[11.4 µM],?
Cc1nc2ncnn2c(N2CCN(C(c3ccccc3)c3ccccc3)CC2)c1C,20µM*,177%,?,?,-7%,25µM*
O=C(OCC(=O)N1CCN(C(=O)c2ccco2)CC1)c1cc(-c2ccc(F)cc2)nc2ccccc12,?,21%,i,-23%,2%,-24%
O=C(Cn1ncc2c3ccccc3n(Cc3ccccc3F)c2c1=O)NC1CCCCCC1,7.9µM*,.,.,-11%,.,.
CCOC(=O)c1cc(-c2ccccc2)sc1N,-7%,25µM*,i,15%,-3%,-11%
CCCCC(=O)OC1=C(C(=O)c2ccccc2)N(CC)S(=O)(=O)c2ccccc21,-5%,.,.,4%,.,.
CC(C)C(=O)Nc1cccc(C(=O)Nc2nnc(C(F)(F)F)s2)c1,-17%,.,.,-24%,.,.
CCc1cc(N2CCOCC2)cc2c1[nH]c1ccccc12,10%,25µM*,i,6%,-4%,-30%
COc1ccc(/C=C/C(=O)c2ccc(C)s2)cc1,21%,.,.,32µM*,.,28%
CC(=O)Nc1ccc(SCC(=O)c2cc(C)n(Cc3cccs3)c2C)cc1,2.5µM*,188%,i,2.5µM*,-3%,4%
CC1(C)COCN1S(=O)(=O)c1ccc(C(=O)Nc2nnc(-c3ccc(Cl)s3)o2)cc1,7.9µM*,9%,i,?,-6%,13%
CC(C)(C)C1CCc2c(sc(NC(=O)c3ccc(Cl)cc3)c2C(=O)NCc2ccco2)C1 (stereo not given),21%,.,.,-3%,.,.
Cc1ccc(OCc2nnc(SCc3nc4ccccc4[nH]3)n2Cc2ccco2)cc1,8%,-7%,i,27%,2%,32µM*
O=C(Nc1cccc(Cl)c1)c1cc(-c2ccc3c(c2)OCCO3)on1,4µM*,.,.,?,.,.
Cc1ccc(-n2c(SCC(=O)Nc3c(C)cccc3C)nc(O)c(C)c2=O)cc1,16%,.,.,-4%,.,.
Fc1ccccc1CSc1nc2ncccc2[nH]1,?,-16%,i,?,-9%,-13%
Cc1cc2ncn(C3CC(=O)N(Cc4ccccc4)C3=O)c2cc1C (stereo not given),8%,3%,i,11%,-12%,32µM*
Cc1ccc(N2CCN(C(=S)c3ccc(N(C)C)cc3)CC2)cc1,-12%,13µM*,i,-4%,-3%,20%
CN(CCc1ccccn1)c1ccc2c(c1)C(=O)c1ccccc1-2,-6%[9.22 µM],4µM*,i,2%[9.22 µM],-10%[11.4 µM],-13%[11.5 µM]
Cc1ccc(-c2nn(C)c(=O)c3ccccc23)cc1S(=O)(=O)NCCN1CCOCC1,3%,-8%,i,20%,3%,25µM*
CC(C)c1cccc2nc3c(c([Si](C)(C)C(C)(C)C)c12)Cn1c-3cccc1=O,-9%,?,i,0%,-4%,30%
CCc1ccc(C(=O)c2cn(CC(=O)Nc3ccc4c(c3)OCO4)c3ccc(CC)cc3c2=O)cc1,13µM*,.,.,?,.,.
CN[C@@H]1[C@H](O)[C@H](NC)[C@@H]2O[C@]3(O)C(=O)C[C@@H](C)O[C@H]3O[C@@H]2[C@H]1O,.,40µM*,i,.,-4%,.
SMILES,p53ts 39C kill,Tau filament bind,TsaE inh,p53ts 32C kill,Pol III holo inh,ERK AVP block
COc1ccc2sc(N(Cc3cccnc3)C(=O)c3ccc4c(c3)OCCO4)nc2c1,-14%,.,.,18%,.,.
O=C(CCCSc1nc(-c2ccco2)cc(C(F)(F)F)n1)Nc1ccc2c(c1)OCO2,-15%,25µM*,i,11%,-6%,5%
CC1=C2[C@H](/C=C(\C)C(=O)O)CC[C@@H](C)[C@H]2CC1,-14%,-11%,i,8%[1.84 µM],-5%,2%
CCCOc1ccc(NC(=O)CC2C(=O)N(c3cccc(OC)c3)C(=O)N2Cc2cccs2)cc1 (stereo not given),-6%,.,.,6%,.,.
CCOc1ccccc1CNC(=O)c1cnn(-c2ccc(C)cc2)c1-n1cccc1,5%,.,.,86%,.,.
C/C(Cl)=C\Cn1c(N2CCCC2)nc2c1c(=O)[nH]c(=O)n2C,14%,3%,i,9%,-3%,25µM*
Cc1cccc(N2CCN(c3nc4ccc(C)cc4n4cnnc34)CC2C)c1 (stereo not given),?,.,.,-15%,.,.
CC(C)c1c(O)ccc2c1CCC1[C@@](C)(CO)CCC[C@@]21C (stereo not given in full),6%,.,.,9%,.,-1%
CCCCn1c(NCc2ccc(OC)cc2O)nc2ccccc21,2%,.,.,-14%,.,.
COc1ccc2c(c1OC)C(=O)N(c1cccc(C(F)(F)F)c1)C2,?,23%,i,?,8%,-11%
CCC12CN3CC(C)(CN(C1)C3c1c[nH]c3ccccc13)C2=O (stereo not given),-14%,.,.,18%,.,.
COc1cc(C(=O)Nc2cc(C)ccn2)cc(OC)c1OC,-16%,-5%,i,0%,0%,-7%
COc1ccc(CC(=O)NCCc2csc(-c3ccc(C(F)(F)F)cc3)n2)cc1,-17%,.,.,7%,.,.
N#Cc1c(/N=C/c2ccc(Br)s2)sc2c1CCC2,12%,.,.,-1%,.,.
COc1cc(NC(=O)c2cc(Cl)c(OC)c(Cl)c2)ccc1NC(=O)c1cc2ccccc2o1,9%,.,.,8%,.,.
CN(C)c1ccc(N=Nc2ccccc2C(=O)OCC(=O)N(C)c2ccccc2)cc1,?,.,.,10µM*,.,.
COc1ccc2c(c1)c(=O)oc1cc(OCC(=O)N3CCCC(C)C3)ccc12 (stereo not given),-13%,248%,i,-10%,-8%,32µM*
CCN(CC)S(=O)(=O)c1ccc2c(c1)N(CC(=O)Nc1ccc(F)cc1F)C(=O)C1CCCN21 (stereo not given),-14%,.,.,3%,.,.
Cc1nc2c(c(=O)n1Cc1ccccc1Cl)c1nc3ccccc3nc1n2Cc1ccco1,65%,16µM*,i,22%,-20%,25µM*
Clc1ccc2[nH]c3c(c2c1)CCc1cn[nH]c1-3,2%,16µM*,i,21%,-2%,?
CC(C(=O)Nc1cc(C(F)(F)F)ccc1Cl)n1nnc2sc3c(c2c1=O)CCCC3 (stereo not given),-16%,.,.,10%,.,.
CCC(=O)NCCc1nc2cc(NC(=O)c3cccc(Br)c3)ccc2n1C,10µM*,.,.,13µM*,.,.
O=C1C(c2ccncc2)=C(O)c2ccccc21,6.3µM*,?,i,3.2µM*,-3%,9%
CCN1CCN(c2cc(C)c3cc(NC(=O)c4cc(Br)ccc4Cl)ccc3n2)CC1,13µM*,.,.,?,.,.
COc1ccc(Cn2c(C)nc3c(c2=O)c2nc4ccccc4nc2n3Cc2ccco2)cc1,-17%,2.5µM*,i,-18%,?,-12%
